Source: PubChem BioAssay
Where “and” joins values, the source holds several entries; their conditions need not be identical. Equal entries are not always repeated. Calls of active or inactive are those of the source.

Experiments:
[1] = test system: Plasmodium falciparum Sir2 (PF13_0152, Sir2A); assay: pfSir2 binders on small-molecule microarrays, primary screen, biochemical, small-molecule microarray, 635 nm fluorescence (AID 1098); settings: small-molecule microarray binding, fluorescence 635 nm; higher = more signal;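 note: score merges spot fluorescence intensity with its signal-to-noise ratio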
[2] = small-molecule microarray binders of probe aDKK1, primary screen, biochemical, biotinylated probe, 635/667 nm fluorescence (AID 1099); settings: higher = more signal;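 note: score merges 667nm spot fluorescence with signal to noise across triplicate slides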
[3] = small-molecule microarray binders of probe aCHRDL2, primary screen, biochemical, biotinylated probe, 635/667 nm fluorescence (AID 1100); settings: higher = more signal
[4] = splicing luciferase reporter signal modulators, primary screen, spliceosome inhibition project, cell-based, HEK293, splice +/- reporter (AID 1101); settings: luminescence, 24 h, higher = more signal, called active from +8 up or from −8 down;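 note: HEK293 cells carrying a splicing-competent luciferase reporter gene; test concentration not given here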
[5] = biological target: Fibroblast growth factor 10 (Homo sapiens) (UniProt O15520); assay: FGF10 binders on small-molecule microarrays, primary screen, biochemical, small-molecule microarray, 635 nm fluorescence (AID 1102); settings: FGF10 binding, fluorescence 635 nm, higher = more signal
[6] = test system: glycogen synthase kinase-3 (GSK3A per assay name; protocol says GSK3B); assay: GSK3 binders on small-molecule microarrays, primary screen, biochemical, small-molecule microarray, 635 nm fluorescence, GSK3A (AID 1103); settings: small-molecule microarray binding, fluorescence 635 nm; higher = more signal; note: the record names both GSK3A and GSK3B
[7] = biological target: Epidermal growth factor receptor (Homo sapiens) (UniProt P00533); assay: EGFR binders on small-molecule microarrays, primary screen, biochemical, small-molecule microarray, 635 nm fluorescence (AID 1104); settings: EGFR binding, higher = more signal;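 note: score merges 667 nm emission intensity with spot signal to noise over triplicate slides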
[8] = biological target: Follistatin-related protein 3 (Homo sapiens) (UniProt O95633); assay: FSTL3 binders on small-molecule microarrays, primary screen, biochemical, small-molecule microarray, 635 nm fluorescence (AID 1105); settings: FSTL3 binding, higher = more signal;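 note: score merges emission near 667 nm and signal to noise per printed spot across three slides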
[9] = biological target: Dickkopf-related protein 1 (Homo sapiens) (UniProt O94907); assay: DKK1 binders on small-molecule microarrays, primary screen, biochemical, small-molecule microarray, 635 nm fluorescence scan (AID 1106); settings: DKK1 binding, higher = more signal;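 note: score merges emission near 667 nm with signal to noise over three replicate slides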
[10] = test system: Inhibin beta A chain (activin A); assay: INHBA (activin A) binders on microarrays, primary screen, biochemical, small-molecule microarray, 635 nm fluorescence scan (AID 1107); settings: small-molecule microarray binding, higher = more signal;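 note: mouse activin A protein probed at 4.33 µg/mL on printed slides; score merges bound-protein fluorescence near 667 nm with spot signal-to-noise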
[11] = test system: Human papillomavirus type 1a protein E7 (residues 44-93); assay: HPV1a E7 fragment binders on microarrays, primary screen, biochemical, small-molecule microarray, residues 44-93, 635 nm fluorescence (AID 1108); settings: small-molecule microarray binding, fluorescence 635 nm; higher = more signal;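 note: E7 fragment applied at 1 µg/mL in TBST for 1 h at 4 C; score combines spot fluorescence with its signal to noise ratio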
[12] = modulators of HCV replicon luciferase signal, primary screen, HCV replication inhibitor project, Huh7 cells, luciferase reporter (AID 1109); settings: 48 h, higher = more signal;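 note: huh7 hepatoma cells harbouring a luciferase neomycin HCV replicon reporter; luciferase luminescence as measure of HCV replicon replication; test concentration not given here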
[13] = biological target: Left-right determination factor 2 (Homo sapiens) (UniProt O00292); assay: LEFTY2 binders on small-molecule microarrays, primary screen, biochemical, small-molecule microarray, 635 nm fluorescence scan (AID 1110); settings: LEFTY2 binding, higher = more signal
[14] = biological target: Calmodulin-1 (Homo sapiens) (UniProt P0DP23); assay: CALM1 binders on microarrays, EGTA buffer, profiling panel, biochemical, small-molecule microarray, Cy5-labelled CALM1 (AID 1111); settings: Cy5-CALM1 binding fluorescence, higher = more signal;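 note: labelled calmodulin applied in Tris saline Tween buffer holding calcium plus EGTA and DTT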
[15] = biological target: Calmodulin-1 (Homo sapiens) (UniProt P0DP23); assay: calcium-bound CALM1 binders on microarrays, profiling panel, artefact control for SMM control-protein annotation, biochemical, small-molecule microarray, Cy5-labelled CALM1, plus calcium (AID 1112); settings: Cy5-CALM1 binding fluorescence, higher = more signal;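 note: score merges spot fluorescence with signal to noise from triplicate slides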
[16] = small-molecule microarray binders of probe aWnt5a, primary screen, biochemical, biotinylated probe, 635/667 nm fluorescence (AID 1113); settings: higher = more signal;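 note: score merges 667 nm fluorescence intensity with signal-to-noise per printed feature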
[17] = small-molecule microarray binders of probe aShh, primary screen, biochemical, biotinylated probe, 635/667 nm fluorescence (AID 1114); settings: higher = more signal;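 note: probe is biotin-labelled aShh protein from a stem cell growth factor screen; measures binding of labelled protein to compounds printed on the slide; score merges feature fluorescence at 667 nm with signal-to-noise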
[18] = small-molecule microarray binders of probe aNog, primary screen, biochemical, biotinylated probe, 635/667 nm fluorescence (AID 1115); settings: higher = more signal;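 note: probe is biotinylated aNog protein used at 0.15 µg/mL for 1 h at 4 C; z-score combines 667 nm fluorescence of each spot with its signal to noise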
[19] = biological target: Torsin-1A-interacting protein 1 (Homo sapiens) (UniProt Q5JTV8); assay: LAP1 binders from COS7 cell lysate, primary screen, small-molecule microarray, 635/667 nm fluorescence (AID 1116); settings: COS7-hLAP1 lysate binding, 635 nm fluorescence, higher = more signal
[20] = biological target: Alpha-bungarotoxin (Bungarus multicinctus) (UniProt P60615); assay: alpha-bungarotoxin binders on microarray, profiling panel, artefact control for SMM control protein annotation, biochemical, small-molecule microarray, Alexa647 label, 635/667 nm fluorescence (AID 1117); settings: alpha-BTX-A647 binding fluorescence, higher = more signal
Sequence of Alpha-bungarotoxin (Bungarus multicinctus) (P60615 whole entry, looked up): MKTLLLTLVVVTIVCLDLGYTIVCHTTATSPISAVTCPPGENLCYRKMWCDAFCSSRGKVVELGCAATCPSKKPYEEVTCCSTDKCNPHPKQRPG

Sequence of Dickkopf-related protein 1 (Homo sapiens) (O94907 whole entry, looked up): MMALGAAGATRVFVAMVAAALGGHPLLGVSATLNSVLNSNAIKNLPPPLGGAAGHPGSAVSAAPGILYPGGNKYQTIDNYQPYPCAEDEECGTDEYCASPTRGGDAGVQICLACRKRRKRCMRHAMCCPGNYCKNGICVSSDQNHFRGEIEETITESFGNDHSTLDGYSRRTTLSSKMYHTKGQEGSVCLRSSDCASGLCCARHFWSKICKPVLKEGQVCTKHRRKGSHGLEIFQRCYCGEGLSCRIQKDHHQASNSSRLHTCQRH
Sequence of Fibroblast growth factor 10 (Homo sapiens) (O15520 whole entry, looked up): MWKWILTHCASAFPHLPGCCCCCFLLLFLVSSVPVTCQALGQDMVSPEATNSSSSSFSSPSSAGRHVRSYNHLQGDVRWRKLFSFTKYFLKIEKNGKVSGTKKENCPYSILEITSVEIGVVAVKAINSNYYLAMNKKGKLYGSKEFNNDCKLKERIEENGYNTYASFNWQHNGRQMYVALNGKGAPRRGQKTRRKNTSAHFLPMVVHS
Sequence of Epidermal growth factor receptor (Homo sapiens) (P00533 whole entry, looked up): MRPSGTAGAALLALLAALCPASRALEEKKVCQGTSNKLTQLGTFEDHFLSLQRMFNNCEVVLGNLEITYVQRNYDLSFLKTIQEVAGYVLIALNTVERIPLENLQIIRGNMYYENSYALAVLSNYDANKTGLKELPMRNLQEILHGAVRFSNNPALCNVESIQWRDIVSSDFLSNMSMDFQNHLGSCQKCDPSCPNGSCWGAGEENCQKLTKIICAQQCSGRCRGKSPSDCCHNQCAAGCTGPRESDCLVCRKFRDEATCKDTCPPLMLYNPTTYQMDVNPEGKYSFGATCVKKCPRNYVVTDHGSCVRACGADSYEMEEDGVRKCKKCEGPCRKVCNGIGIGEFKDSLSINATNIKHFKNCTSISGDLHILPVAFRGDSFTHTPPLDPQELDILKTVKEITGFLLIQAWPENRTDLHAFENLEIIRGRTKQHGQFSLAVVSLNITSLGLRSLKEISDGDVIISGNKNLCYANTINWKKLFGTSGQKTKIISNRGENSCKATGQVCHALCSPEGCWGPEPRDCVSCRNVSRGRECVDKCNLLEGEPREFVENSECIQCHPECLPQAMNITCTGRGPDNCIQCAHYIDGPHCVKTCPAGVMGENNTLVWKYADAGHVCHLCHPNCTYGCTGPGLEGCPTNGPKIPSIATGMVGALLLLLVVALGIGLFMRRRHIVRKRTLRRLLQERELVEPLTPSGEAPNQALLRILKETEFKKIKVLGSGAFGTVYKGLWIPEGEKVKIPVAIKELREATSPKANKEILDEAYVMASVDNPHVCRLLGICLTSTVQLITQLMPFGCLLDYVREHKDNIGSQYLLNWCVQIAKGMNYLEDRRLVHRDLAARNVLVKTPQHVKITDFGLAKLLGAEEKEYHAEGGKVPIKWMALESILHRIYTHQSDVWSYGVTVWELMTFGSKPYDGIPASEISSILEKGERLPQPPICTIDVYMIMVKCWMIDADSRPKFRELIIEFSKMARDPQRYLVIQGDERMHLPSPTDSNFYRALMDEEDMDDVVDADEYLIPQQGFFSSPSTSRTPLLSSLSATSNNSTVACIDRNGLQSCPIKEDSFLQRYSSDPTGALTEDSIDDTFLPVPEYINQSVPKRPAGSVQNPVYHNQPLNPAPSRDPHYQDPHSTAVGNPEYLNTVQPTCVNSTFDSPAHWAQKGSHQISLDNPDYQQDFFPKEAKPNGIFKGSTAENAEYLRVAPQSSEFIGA
Sequence of Follistatin-related protein 3 (Homo sapiens) (O95633 whole entry, looked up): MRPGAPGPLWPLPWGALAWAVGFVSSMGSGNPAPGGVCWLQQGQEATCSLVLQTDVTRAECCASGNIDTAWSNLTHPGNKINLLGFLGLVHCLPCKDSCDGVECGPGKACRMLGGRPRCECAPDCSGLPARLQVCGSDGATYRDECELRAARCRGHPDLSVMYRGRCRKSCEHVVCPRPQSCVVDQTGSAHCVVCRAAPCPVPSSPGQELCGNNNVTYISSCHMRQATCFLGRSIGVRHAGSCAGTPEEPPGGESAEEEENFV
Sequence of Torsin-1A-interacting protein 1 (Homo sapiens) (Q5JTV8 whole entry, looked up): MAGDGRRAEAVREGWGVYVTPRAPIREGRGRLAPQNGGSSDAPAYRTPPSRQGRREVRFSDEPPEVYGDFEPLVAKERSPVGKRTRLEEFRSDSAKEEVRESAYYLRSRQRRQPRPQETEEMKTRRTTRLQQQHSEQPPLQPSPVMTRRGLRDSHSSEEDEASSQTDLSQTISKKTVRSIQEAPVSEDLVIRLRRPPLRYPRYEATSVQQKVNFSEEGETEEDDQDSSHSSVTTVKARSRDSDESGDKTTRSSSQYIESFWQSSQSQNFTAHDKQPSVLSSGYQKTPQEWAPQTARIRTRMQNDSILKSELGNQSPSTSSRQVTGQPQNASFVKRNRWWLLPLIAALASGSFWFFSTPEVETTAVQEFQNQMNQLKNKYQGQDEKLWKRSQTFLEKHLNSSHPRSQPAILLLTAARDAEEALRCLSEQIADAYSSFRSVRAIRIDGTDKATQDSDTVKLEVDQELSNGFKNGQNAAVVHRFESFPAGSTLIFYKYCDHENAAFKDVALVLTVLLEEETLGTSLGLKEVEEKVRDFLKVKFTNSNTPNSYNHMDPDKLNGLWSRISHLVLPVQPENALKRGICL
Sequence of Left-right determination factor 2 (Homo sapiens) (O00292 whole entry, looked up): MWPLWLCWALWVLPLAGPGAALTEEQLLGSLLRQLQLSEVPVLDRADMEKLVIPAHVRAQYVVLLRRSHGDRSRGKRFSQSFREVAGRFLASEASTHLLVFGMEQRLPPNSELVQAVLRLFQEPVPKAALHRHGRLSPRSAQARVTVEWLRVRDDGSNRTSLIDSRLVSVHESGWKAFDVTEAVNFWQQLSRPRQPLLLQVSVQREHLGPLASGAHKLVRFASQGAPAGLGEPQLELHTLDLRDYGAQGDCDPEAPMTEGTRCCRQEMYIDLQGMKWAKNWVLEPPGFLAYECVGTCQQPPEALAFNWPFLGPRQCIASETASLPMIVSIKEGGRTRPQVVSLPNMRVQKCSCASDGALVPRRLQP

| Compound | composite z-score [1] | composite z-score [2] | composite z-score [3] | z-score [4] | composite z-score [5] | composite z-score [6] | composite z-score [7] | composite z-score [8] | composite z-score [9] | composite z-score [10] | composite z-score [11] | z-score [12] | composite z-score [13] | composite z-score [14] | composite z-score [15] | composite z-score [16] | composite z-score [17] | composite z-score [18] | composite z-score [19] | composite z-score [20] |
| --- | --- | --- | --- | --- | --- | --- | --- | --- | --- | --- | --- | --- | --- | --- | --- | --- | --- | --- | --- | --- |
| CC(C)[Si]1(C(C)C)OCc2cc(C3CC3)nc(CCc3ccccc3)c21 | -0.534 and -0.371 | 0.0295 and -0.146 | 0.221 and -0.262 | -0.383 (inactive) and 0.693 (inactive) | -0.348 and 0.0251 | -0.897 and 0.178 | 0.105 and 0.15 | -0.238 and 0.195 | -0.293 and 0.135 | 0.768 and 0.242 | -0.789 and 0.192 | -0.745 and -0.958 | 0.045 and 0.273 | 0.154 and -0.425 | -0.253 and -0.002 | -0.15 and -0.0512 | -0.181 and -0.221 | 0.0732 and -0.0554 | -0.527 and 0.362 | 0.0536 and -0.448 |
| C=CCN1C(=O)[C@]2(O[C@H](CCn3cc(CCO)nn3)[C@@H]([Si](C)(C)c3ccc(OC)cc3)[C@@H]2C)c2cc(N3C(=O)c4cccc5cccc3c45)ccc21 | 0.306 and 1.07 | -0.206 and -0.233 | -0.106 and -0.142 | -4 (inactive) and -3.52 (inactive) | 0.726 and 1.05 | 0.26 and 0.521 | -0.0684 and -0.247 | 0.228 and 0.181 | -0.0095 and -0.0589 | 0.538 and 0.516 | 1.33 and 0.725 | -5.11 and -5.13 | 0.238 and -0.0491 | 0.345 and 0.772 | -0.0218 and 0.227 | -0.0203 and 0.0079 | 0.0048 and 0.14 | -0.136 and -0.0115 | 1.11 and 0.749 | 0.334 and 0.366 |
| C=CCN(CCCC)C(=O)C1N(c2c(Cl)cccc2CO)C(=O)C2C(C(=O)O)C3C=CC21O3 (stereo not given) | 0.934 and -0.194 | 0.0215 and -0.0881 | 1.08 and 0.748 | -0.786 (inactive) and -0.929 (inactive) | -0.613 and -1.38 | -2.1 and -0.938 | -1.71 and -1.18 | -2.37 and -1.28 | -2.46 and -2.71 | -1.41 and -0.0137 | -1.84 and 0.389 | -0.325 and -0.567 | -3.23 and -2.18 | -0.623 and -0.783 | 0.713 and -0.0889 | -0.144 and -0.0894 | 0.151 and -0.279 | 0.0107 and 0.242 | -0.529 and -0.927 | -0.406 and -1.31 |
| CCN1C(=O)[C@H]2[C@H]3[C@H](O)[C@H](O)CC(=NNC(=O)OCc4ccc(OC)cc4)[C@H]3CC[C@H]2C1=O | 0.182 | 1.55 | 1.27 | -0.324 (inactive) | 0.178 | -0.152 | -0.698 | 0.0229 | -0.819 | 0.0193 | -0.432 | 0.182 | 0.261 | -0.222 | 0.161 | 0.0597 | 0.0611 | 0.664 | 0.537 | 0.379 |
| C=C[C@@H](OC)[C@H](O)c1ccc(OC)c(O)c1 | -1.12 and 0.402 | -0.42 and -0.521 | -0.6 and -0.0832 | -0.984 (inactive) and -1.14 (inactive) | 0.146 and -0.514 | -0.374 and -0.669 | 0.526 and -1.08 | 0.878 and -0.9 | 0.131 and -0.539 | 1.27 and -0.492 | -0.306 and -0.0635 | 0.552 and -0.127 | 0.861 and -0.46 | -1.19 and -1.42 | -0.799 and -0.187 | -0.293 and -0.208 | -0.289 and -0.138 | -0.321 and -0.347 | 0.0742 and 0.111 | -0.397 and 0.989 |
| C[C@@H]1CC[C@H]2C(=O)NC[C@@H](O)CN2[C@H]1c1ccc(Br)cc1 | 0.102 and 0.107 | -0.214 and -0.138 | -0.0441 and -0.0598 | 0.338 (inactive) and 0.0732 (inactive) | -0.0319 and -0.141 | -0.645 and -0.288 | -0.251 and -0.159 | -0.348 and -0.394 | -0.219 and -0.179 | 0.747 and 0.211 | 0.111 and -0.325 | -0.376 and -0.362 | -0.0095 and 0.204 | -0.234 and -0.448 | -0.342 and -0.438 | -0.0758 and -0.0405 | -0.138 and 0.235 | 0.0014 and -0.194 | 0.36 and 0.348 | 0.141 and -0.195 |
